# PubChem BioAssay AID686940 (The Scripps Research Institute Molecular Screening Center, 2013)
# About 2,600 (0.7%) of roughly 370,000 compounds were called active. The sample holds actives, similar compounds and a random draw of the others, so the mix is not that of the screen. Values without a mark were called inactive.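 The calls were made as follows: active = inhibition above a per-plate cutoff, mean inhibition of test wells between control levels plus 3 SD (cut at about 38% in these data); inactive = the rest.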
# Molecular target: COUP transcription factor 2 (Homo sapiens) (UniProt P24468)
# Sequence (P24468 whole entry, looked up): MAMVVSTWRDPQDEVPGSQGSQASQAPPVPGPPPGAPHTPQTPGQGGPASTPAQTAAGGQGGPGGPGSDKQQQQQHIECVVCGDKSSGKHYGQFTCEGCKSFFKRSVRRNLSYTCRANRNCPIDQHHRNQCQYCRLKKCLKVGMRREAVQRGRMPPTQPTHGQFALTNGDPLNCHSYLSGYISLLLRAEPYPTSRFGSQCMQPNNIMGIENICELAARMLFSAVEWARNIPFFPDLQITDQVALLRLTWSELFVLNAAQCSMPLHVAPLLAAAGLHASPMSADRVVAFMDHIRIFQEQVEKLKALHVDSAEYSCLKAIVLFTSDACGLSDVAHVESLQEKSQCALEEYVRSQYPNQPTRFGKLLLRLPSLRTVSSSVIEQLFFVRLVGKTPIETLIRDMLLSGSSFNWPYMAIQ
# Assay: COUP-TFII reporter suppression in human cells – cell-based, luciferase reporter, HEK293T, luminescence, primary screen (AID 686940);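 also: cells cotransfected with COUP-TFII expression vector driving the NGFI-A reporter; 0% = median of COUP-TF2 test wells and 100% = reporter-only cells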
# Settings: HEK293T NGFI-A luciferase reporter, at 8.6 µM, hits give high values
row,Compound,inhibition
1,COc1ccc(S(=O)(=O)N2CCCC(C(=O)N3CCN(C)CC3)C2)cc1C (configuration not stated),-0.76%
2,O=C(c1ccncc1)N1CC[C@H]2[C@H](CCCN2Cc2ccc(F)cc2)C1,-20.6%
3,COC(=O)c1ccc(C(=O)NC2CC(C)(C)Cc3c2cnn3-c2ccc(F)cc2)nc1 (configuration not stated),-4.63%
4,O=C(NC1CCCCN(Cc2ccc(Cl)cc2)C1=O)c1ccc(Br)cc1 (configuration not stated),12.4%
5,O=C(CCS(=O)(=O)c1ccccc1)Nc1ccc(Cl)c(Cl)c1,-30.7%
6,CCOC(=O)[C@@]12CN(C(=O)OC(C)(C)C)CC=C1N(Cc1ccc(OC)cc1)C(=O)[C@H]2CC(=O)NCc1ccc(OC)c(OC)c1,-0.1%
7,C#CCNC(=O)C[C@H]1C[C@@]2(C(=O)OC)C(=C[C@H](C(C)C)O[C@@H]2C2CC2)N(Cc2ccco2)C1=O,-5.51%
8,CCCCNc1nc2c(c(=O)n(C)c(=O)n2C)n1Cc1cccc(OC)c1,53.5% (active)
9,O=C(CCNC(=O)c1ccc(Cl)cc1)NC1CCCc2ccccc21 (configuration not stated),-32.6%
10,O=C(NCc1ccc(Cl)cc1)C1CCN(S(=O)(=O)c2cccs2)CC1,5.16%
11,COC(=O)C12C=C3CC(c4ccccc4)=C3C(=O)N1Cc1[nH]c3ccccc3c1C2 (configuration not stated),5.87%
12,O=c1oc2ccccc2cc1-c1cn(-c2ccccc2)c(=S)[nH]1,81.6% (active)
13,COc1ccc(CN2C(=O)N3Cc4cc(OC)ccc4C3CS2(=O)=O)cc1 (configuration not stated),-0.26%
14,O=S(=O)(c1ccc2c(c1)OCCCO2)N1CCN(S(=O)(=O)c2c(F)cccc2F)CC1,9.89%
15,O=C(Nc1ccccc1C(=O)N1CCOCC1)c1ccc(CSc2ccccc2)cc1,6.62%
16,Cc1ccc(-c2nnc(SCC(=O)Nc3ccc(Oc4ccccc4)cc3)n2Cc2ccco2)cc1,13.6%
17,COc1cccc(CNc2nc(NCc3ccccc3OC)nc3ccsc23)c1,39.1% (active)
18,COc1ccc(-c2nc3ccc(Br)cn3c2Cc2ccc(C)cc2)cc1OC,-32.3%
19,O=C1C=C(c2cccc(Cl)c2O)C[C@@H](c2ccc(F)cc2)C1,4.63%
20,CN(CCc1ccccc1)C(=O)c1cccc(NC(=O)Cc2cccc(NC(=O)C3CCCN(C(=O)CCc4ccccc4)C3)c2)c1 (configuration not stated),44.5% (active)
21,COc1ccccc1CNCc1cccs1,9.93%
22,Cc1ccc(F)cc1NC(=O)Cc1nn(C)c(=O)c2ccccc12,54.3% (active)
23,CCC(C)[C@@H](C(=O)OC)N(CCc1cn(Cc2ccccc2)nn1)S(=O)(=O)c1ccccc1Br (some centres not stated),-9.93%
24,O=C(CSc1nc2ccccc2s1)N=Nc1c(O)[nH]c2ccccc12,8.58%
25,COC(CNC(=O)[C@H](Cc1ccccc1)NC1(C(=O)NC2CCCCC2)CCCCC1)OC,-36.3%
26,CN1C(=O)c2cc(NS(C)(=O)=O)ccc2OC[C@@H]2O[C@@H](CC(=O)NCc3ccc(-c4ccccc4)cc3)CC[C@H]21,-21.8%

row,Compound,inhibition
1,COc1ccc(-n2c(SCC(=O)NC3CCCC3)nnc2-c2ccncc2)cc1,4.6%
2,CCn1c(CNC(=O)c2cc(OC)c(OC)c(OC)c2)cc2cc(C)ccc21,41.5% (active)
3,C=CCN1C(C(=O)OC)CN(Cc2cn(Cc3ccccc3)nn2)CCS1(=O)=O (configuration not stated),-8.52%
4,FC(F)(F)c1cccc(NC(=S)OC2CCC23CCC(c2ccccc2)CC3)c1 (configuration not stated),-0.26%
5,Cc1ccc(C)c(S(=O)(=O)N2CCN(c3ncnc4sccc34)CC2)c1,61.2% (active)
6,Cc1ccc(NC(=O)C(c2ccccc2)N2CCN(C(=O)c3ccco3)CC2)cc1 (configuration not stated),3.53%
7,O=C(CNS(=O)(=O)c1ccccc1F)N1CCN(c2ccccn2)CC1,8.7%
8,COCC(=O)N[C@@H]1C[C@@H]2O[C@@H](CO)CC[C@@H]2O[C@@H]1CCc1ccc(-c2ccccc2)cc1,1.52%
9,CC(=O)Nc1ccc(-c2csc(NC(=O)Nc3ccccc3)n2)cc1,60.9% (active)
10,OCCCNc1nccc(-c2cc(Nc3cccc(Cl)c3)ncn2)n1,44.6% (active)
11,CCCOC1CCCN(C(=O)c2cc(COc3cncc(Cl)c3)on2)C1 (configuration not stated),-19.1%
12,N#Cc1ccccc1OC[C@@H](O)CN1CCC(C(O)(c2ccccc2)c2ccccc2)CC1,-5.47%
13,COc1ccnc(NC(=S)N2CCN(c3ncc(C(F)(F)F)cc3Cl)CC2)c1,-6.96%
14,CC(=O)Nc1nc2ncccn2c1-c1ccc(C(F)(F)F)cc1,4.78%
15,Cc1cccc(NC(=O)C[C@H]2CC[C@H]3[C@@H](COc4ccc(NC(=O)Nc5ccccc5)cc4C(=O)N3C)O2)c1,-4.77%
16,COc1ccc2c(C(C)c3ccc(N)cc3)cn(C)c2c1 (configuration not stated),-15.8%
17,COc1ccc(Cn2cc(COC(=O)N(C)Cc3ccccc3)nn2)cc1,3.65%
18,O=C(NC(Nc1nc2ccc([N+](=O)[O-])cc2s1)(C(F)(F)F)C(F)(F)F)c1ccccc1,74.1% (active)
19,C=C(C)C#CC(Cc1ccccc1)N(CC1CC1)/C(N)=N/C(=O)OCc1ccccc1 (configuration not stated),5.09%
20,NS(=O)(=O)c1ccc(CCNC(=O)c2ccc(Cl)c(S(=O)(=O)N3CCCCCC3)c2)cc1,60.3% (active)
21,CCC(=O)Nc1ccc2c(c1)C(=O)N(C)[C@H]1CC[C@H](CC(=O)NCCOC)O[C@@H]1CO2,13.3%
22,COC(=O)C1CN(CCc2ccccc2)CCS(=O)(=O)N1Cc1ccc(F)cc1 (configuration not stated),3.48%
23,CCOC(=O)[C@]12CCCC3=C1N(CCC3)C(=O)[C@@H](CC(=O)N1CCSCC1)C2,-5.73%
24,O=C(NC1CCCCN(Cc2cccc(C(F)(F)F)c2)C1=O)c1ccccc1I (configuration not stated),22.4%
25,O=C(CNC(=O)c1ccccc1)OC(C(=O)Nc1cc([N+](=O)[O-])ccc1F)c1ccccc1 (configuration not stated),1.21%
26,CC(=O)N1CCCN(C2=Nc3ccccc3Sc3ccccc32)CC1,-4.52%
